Among the data in PubChem BioAssay (Tox21) are Potency and activity change, negative = inhibition values, retold here.

Results filed as inconclusive are left out. Where a call stands in place of a potency, no number is given. Unmarked numbers belong to inactive results. Calls of active or inactive are those of the source. Calls come from the whole dose curve; as a rule, active = well fitted inhibition curve with a large enough effect in the repeat runs; inconclusive = weak or mixed curves; inactive = no such curve, though single readings can be large or run the other way. Where a SMILES comes first, the peptide text is derived from it.
Potency is the fitted concentration of half-maximal effect.

Chain of Cytochrome P450 2C19 (Homo sapiens) (P33261 whole entry, looked up): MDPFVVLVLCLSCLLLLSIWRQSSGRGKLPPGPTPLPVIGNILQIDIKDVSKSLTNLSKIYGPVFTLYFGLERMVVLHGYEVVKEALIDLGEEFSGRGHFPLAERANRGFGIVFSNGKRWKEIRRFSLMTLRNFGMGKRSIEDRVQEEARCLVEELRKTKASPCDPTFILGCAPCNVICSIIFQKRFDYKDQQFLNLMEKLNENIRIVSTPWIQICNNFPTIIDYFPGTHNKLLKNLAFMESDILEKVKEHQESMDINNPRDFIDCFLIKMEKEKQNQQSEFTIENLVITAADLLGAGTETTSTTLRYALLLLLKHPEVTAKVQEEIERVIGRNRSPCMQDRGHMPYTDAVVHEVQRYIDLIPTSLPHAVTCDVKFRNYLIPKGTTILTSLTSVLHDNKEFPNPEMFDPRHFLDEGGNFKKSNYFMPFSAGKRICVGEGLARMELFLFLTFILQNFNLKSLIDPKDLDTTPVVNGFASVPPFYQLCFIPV

The target of this assay is Cytochrome P450 2C19 (Homo sapiens) (UniProt P33261). Kind of assay: Cytochrome P450 Family 2 Subfamily C Member 19 (CYP2C19) small molecule antagonists: luciferase reporter qHTS assay (AID 1671197). Note: nearly all actives have a fitted effect of over 65% in size. As to conditions: P450-Glo CYP2C19 enzyme, luciferin luminescence, 1 h; series mostly up to 115 µM. An excerpt:
National Center for Advancing Translational Sciences [NCATS]
U.S. Environmental Protection Agency [EPA]
National Institutes of Environmental Health Sciences [NIEHS]
National Toxicology Program [NTP]
U.S. Food and Drug Administration [FDA]
Cytochrome P450 (CYP) enzymes are membrane-bound hemeproteins that play a key role in metabolism of drugs and xenobiotics. Evaluation of the effect of chemicals on CYP isozymes is useful to minimize the adverse drug reactions and toxicities in drug development process. Tox21 chemicals were tested for their effect on CYP enzyme activities by using P450-Glo (TM) screening systems (Promega Corporation, Madison, WI). These systems provide a luminescent method containing proluciferin substrates and are converted to luciferin products by CYP isozymes. The luciferin products formed are detected with a luciferin detection reagent, and the amount of light produced is proportional to CYP activity. P450-Glo (TM) CYP2C19 screening system (Catalog. No. V9880) was used to detect the compounds that interfere in CYP2C19 activity. The positive control compound used for CYP2C19 assay is ketoconazole (Sigma-Aldrich, St. Louis, MO).
Tox21 Assay Protocol Summary:
Two ul of enzyme-substrate mix was dispensed into medium binding white/solid 1536-well plates (Greiner Bio-One North America Inc., Monroe, NC) using a BioRaptr Flying Reagent Dispenser (FRD, Beckman Coulter, Brea, CA). Compounds dissolved in DMSO and positive control (ketoconazole) were transferred to the assay plates at 23 nl using a Pintool station (Wako, San Diego, CA). The assay plates were incubated at room temperature for 10 min. Then 2 ul of NADPH regeneration solution was added to each well of the assay plates using an FRD and incubated at 37C for 1 h. The reaction was stopped by adding 4 ul of detection reagent using an FRD and after 20 min incubation at room temperature the luminescence signal was measured using a ViewLux plate reader (Perkin Elmer, Shelton, CT). Data were expressed as relative luminescence units.
Take `CC(C)(C)NC[C@H](O)COc1cccc2c1CCCC2=O`: the Potency entry was “inactive”.
Still for that read-out and setting: as for `Cc1ccnc(N)c1`, the entry is “inactive”; as for `NCCOCCN`, 71 µM (active); as for `CC(=O)CC(=O)OC(C)(C)C`, “inactive”.
On to `COc1cc(/C=C/C(N)=O)cc(OC)c1OC`, for which the Potency entry is “inactive”.
As to `CNCCS(=O)(=O)O`, the Potency entry was “inactive”.
The same measure, in the same setting: in the case of `CCO` it was “inactive”.
Turning to `Cn1nnc2c(C(N)=O)ncn2c1=O`, the Potency result was “inactive”.
On to `CO[C@@]1(NC(=O)Cc2cccs2)C(=O)N2C(C(=O)O)=C(COC(N)=O)CS[C@@H]21`, for which the Potency result is “inactive”.
With `OCC1(CO)COCOC1`, the Potency result was “inactive”.
The same measure, in the same setting: in the case of `CCCCCCCCCCCCCCC(=O)NC(CO)CCCCCCCCCCCCCC` (stereo not given) it was “inactive”; in that of `O=C(O)CCCCCC(=O)O`, “inactive”; in that of `CCc1occc(=O)c1O`, “inactive”.
`CCCCOC(=O)C(C)O` (stereo not given): the Potency entry was “inactive”.
The same measure, in the same setting: in the case of `CO/N=C(/C(=O)N[C@@H]1C(=O)N2C(C(=O)[O-])=C(C[n+]3ccn4ncccc43)CS[C@H]12)c1nsc(N)n1` it was “inactive”.
On to `CCCCCCC1(C)CCC(=O)O1` (stereo not given), for which the Potency result is “inactive”.
Same read-out and setting: in the case of `C[Si]1(C)O[Si](C)(C)O[Si](C)(C)O[Si](C)(C)O[Si](C)(C)O1` it was “inactive”; in that of `O=C(O)c1cc2ccccc2nc1C(=O)O`, “inactive”.
In the case of `C=CCCCCCCCC`, the Potency result is “inactive”.
As for `O=C[O][Al]([O]C=O)[O]C=O`, the Potency entry is “inactive”.
Turning to `COc1cc(OC)nc(O[C@H](C(=O)O)C(OC)(c2ccccc2)c2ccccc2)n1`, the Potency entry was “inactive”.
Still for that read-out and setting: as for `CCCC(=O)Nc1ccc(OCC(O)CNC(C)C)c(C(C)=O)c1` (stereo not given), the entry is “inactive”.
For the compound `Cc1ccc(N)cc1S(=O)(=O)O`, the Potency is 79.6 µM (active).
As for `CCC/C=C(\C=O)CC`, the Potency is 39.9 µM (active).
`CC(=O)C(C)O` (stereo not given): the Potency result is “inactive”.
Same read-out and setting: in the case of `CCCCOCCOC(=O)COc1ccc(Cl)cc1Cl` it was 79.6 µM (active); in that of `C=Cc1ccc(C(C)(C)C)cc1`, “inactive”; in that of `C/C=C(\C)C(=O)OCCc1ccccc1`, 39.9 µM (active).
The same measure, in the same setting: as for `O=C(O)CNC(=O)CNC(=O)CNC(=O)CSC(=O)c1ccccc1`, the entry is “inactive”.
For `O=C1c2ccccc2C(=O)c2cc(Cl)ccc21`, the activity change, negative = inhibition was -15.8% [at 10.5 µM].
For the compound `Fc1ccccc1`, the Potency entry is “inactive”.
As for `Cc1cc(C)c(C(=O)O)c(C)c1`, the Potency entry was “inactive”.
The same measure, in the same setting: in the case of `COC(=O)c1cc(Cl)cc(Cl)c1` it was “inactive”; in that of `CCCSSCCC`, “inactive”.
The same measure, in the same setting: in the case of `CCC(=O)c1c(O)cc(O)cc1O` it was “inactive”; in that of `CC(=O)N[C@@H](CO)C(=O)N[C@@H](CC(=O)O)C(=O)N[C@@H](CCCCN)C(=O)N1CCC[C@H]1C(=O)O` (Ac-SDKP-OH), “inactive”.
In the case of `COc1cc2c(cc1OC)CN(C(=O)[C@H](C)N[C@@H](CCc1ccccc1)C(=O)O)[C@H](C(=O)O)C2`, the Potency entry is “inactive”.
The same measure, in the same setting: in the case of `C=CC(=O)CCCCC` it was “inactive”.
Still for that read-out and setting: as for `Cc1ccc2c(c1)C(=O)c1ccccc1C2=O`, the figure is 11.2 µM (active).
Consider `CCCCCCCCCOC(=O)c1ccccc1C(=O)OCCCCCCCCC`, for which the Potency is 39.8 µM (active).
